High-throughput results (PubChem BioAssay)
A selection: hits, their analogues and other compounds. The true share with any hit is near 7.3%.
RORgamma inh: qHTS for inhibitors of ROR gamma transcriptional activity; 310,000 compounds, 5.4% hits; Potency, µM (doses to about 53.6 µM), usual class: inhibitors; Drosophila S2 Gal4-RORgamma UAS-luciferase reporter, 20 h; further: nearly all actives have a fitted effect of over 60% in size
Target sequence (P51450 whole entry, looked up, the tested form may be a part): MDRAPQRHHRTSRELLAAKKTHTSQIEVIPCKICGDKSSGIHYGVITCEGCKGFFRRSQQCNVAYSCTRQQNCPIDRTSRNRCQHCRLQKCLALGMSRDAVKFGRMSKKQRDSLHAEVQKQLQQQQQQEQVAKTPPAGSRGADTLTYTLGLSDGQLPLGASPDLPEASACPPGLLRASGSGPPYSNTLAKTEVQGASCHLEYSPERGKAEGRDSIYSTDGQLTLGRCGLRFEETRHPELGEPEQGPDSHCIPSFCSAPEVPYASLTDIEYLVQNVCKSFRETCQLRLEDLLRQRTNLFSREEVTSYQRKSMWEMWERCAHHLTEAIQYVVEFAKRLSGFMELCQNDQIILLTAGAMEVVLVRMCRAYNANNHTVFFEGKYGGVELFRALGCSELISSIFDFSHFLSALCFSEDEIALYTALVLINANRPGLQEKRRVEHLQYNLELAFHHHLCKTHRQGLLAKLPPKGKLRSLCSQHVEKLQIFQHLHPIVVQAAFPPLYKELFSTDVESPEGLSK
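Luminescence from a UAS-regulated Photinus luciferase reporter in stably transfected Drosophila Schneider cells is measured; decreased signal marks ROR gamma inhibition. Fusion expression is induced by 700 uM copper sulfate for 20 hr.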
Gal4-VP16 FLuc: VP16 counterscreen qHTS for inhibitors of ROR gamma transcriptional activity | Drosophila S2 Gal4-VP16 UAS-luciferase, luminescence, 20 h | Potency, µM (series often up to 53.6 µM), hits mostly inhibitors | 310,000 compounds, 3.5% hits;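 further: Gal4-VP16 expression switched on by copper sulfate through the metallothionein promoter; nearly all actives have a fitted effect of over 50% in size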
Tau fluor cs: Counterscreen qHTS for Inhibitors of Tau Fibril Formation, Fluorescence Polarization; 280,000 compounds, 0.93% hits; Potency, µM (series often up to 57.7 µM); tau K18 P301L Alexa594 fluorescence, heparin fibrillization; further: nearly all actives have a fitted effect of over 55% in size
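Human tau K18 P301L (15 uM unlabeled, 0.24 uM Alexa 594-labeled) in 100 mM sodium acetate pH 7 with 20 uM heparin, 6 hr at 37 C. ThT 30 uM added, 1 hr ambient; Alexa 594 FP and total fluorescence read at 555/632 nm.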
Tau fibril FP: qHTS for Inhibitors of Tau Fibril Formation, Fluorescence Polarization; 280,000 compounds, 0.39% hits; K18 P301L tau heparin fibrillization, Alexa594 FP, 6 h; Potency, µM (highest dose often 57.7 µM), most hits filed as inhibitors; Microtubule-associated protein tau (Homo sapiens), P10636; further: nearly all actives have a fitted effect of over 55% in size
Target sequence (P10636 561-689 P618L limits assumed): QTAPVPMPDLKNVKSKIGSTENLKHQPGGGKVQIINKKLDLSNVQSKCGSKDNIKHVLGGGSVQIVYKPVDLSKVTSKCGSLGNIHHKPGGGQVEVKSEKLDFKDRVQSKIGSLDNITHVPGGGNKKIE
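Heparin (20 uM) drove fibril formation of recombinant tau K18 P301L, 15 uM unlabeled with 0.24 uM Alexa 594 label, for 6 hr at 37 C in 100 mM sodium acetate pH 7. Fluorescence polarization (555/632 nm) read 1 hr after 30 uM ThT.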
Tau ThT inhib: qHTS for Inhibitors of Tau Fibril Formation, Thioflavin T Binding | Microtubule-associated protein tau (Homo sapiens), P10636 | recombinant tau K18 P301L (four-repeat tau fragment), heparin-induced fibrillization, ThT fluorescence | Potency, µM (doses to about 57.4 µM), actives largely listed as inhibitors | 270,000 compounds, 2.1% hits | AID 1460, 2008; further: nearly all actives have a fitted effect of over 55% in size
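In this qHTS, human K18 P301L tau is incubated with compound and heparin for 6 hr at 37 C, and Thioflavin T fluorescence then reports fibril load.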
A number is an active result; . = inactive; ? = inconclusive; / = no result given; [ ] = dose if it differs, or a comment. The call rests on the fitted dose curve; in most records, active means well fitted curve in the direction sought with a large enough effect; inconclusive means small, poorly fitted or top-dose-only effect, or another doubt; inactive means no such curve, though single readings can be large; an effect the other way counts as inactive or inconclusive.

SMILES	RORgamma inh	Gal4-VP16 FLuc	Tau fluor cs	Tau fibril FP	Tau ThT inhib
O=S(=O)(NCc1ccco1)c1ccc2c(c1)Cc1ccccc1-2	?	8.9µM	.	?	?
CC(=O)c1ccc(N2CCN(S(=O)(=O)c3ccc4c(c3)CC(C)N4C(=O)C3CCC3)CC2)cc1 (centres undefined)	/	/	.	.	.
O=C(O)/C=C\C(=O)Nc1ccc(N2CCN(c3ccc(Cl)cc3)CC2)cc1	.	.	?	?	3.5µM
O=S1(=O)C2CC3C=CC2(CN1Cc1ccccc1)O3 (centres undefined)	.	.	/	/	/
CC(=O)Nc1ccc(C2NC(=O)CCC2[N+](=O)[O-])cc1 (centres undefined)	.	.	/	/	/
COc1ccc(N(C(=O)c2ccco2)C(C(=O)NC2CCCCC2)c2cccs2)cc1OC (centres undefined)	?	.	.	.	.
COc1ccccc1NS(=O)(=O)c1cc(NC(=O)C2CC2)ccc1N1CCOCC1	.	.	?	.	.
O=C(NC1CCCCC1)c1ccc2c(c1)N(Cc1cccc(Cl)c1)C(=O)c1ccccc1S2(=O)=O	/	/	.	?	.
O=C(c1ccc(Cl)c(S(=O)(=O)N2CCCCC2)c1)N1CCCCC1	.	.	/	/	/
COc1ccc(CNc2ncnc3sccc23)cc1OC	?	11µM	/	/	/
Cc1ccnc(NC(=O)/C=C/c2ccccc2Cl)c1	3.5µM	5.6µM	.	.	?
COc1ccc(/C=C/c2nc3cc(-c4ccccc4)ccc3o2)cc1O	32µM	?	.	.	.
COc1ccc2[nH]cc(CCNC(=O)C3CCCO3)c2c1 (centres undefined)	.	.	.	.	?
COc1ccc(C2CC(=O)Oc3cc(C)c(Cl)c(C)c32)cc1 (centres undefined)	?	32µM	.	.	.
O=[N+]([O-])c1cc(O)c2ncccc2c1	0.89µM	.	.	.	?
CCOC(=O)c1c(-c2cccc([N+](=O)[O-])c2)csc1NC(=O)C1CCCCC1	?	10µM	.	?	.
O=C(Nc1nc2cc3c(cc2s1)OCCO3)c1ccncc1	.	.	.	?	?
Cc1ccc(C(=O)CCS(=O)(=O)c2ccc(Br)cc2)cc1	.	?	/	/	/
CCOC(=O)c1ccc(NC(=O)CCc2nc(-c3ccc(Cl)cc3)no2)cc1	.	.	.	?	?
CCCC(=O)Nc1nnc(SCC(=O)NC2CC2)s1	.	.	/	/	/
COc1ccc(/C=C2\CC/C(=C\c3ccc(OC)c(OC)c3)C2=O)cc1OC	2.2µM	16µM	.	.	?
CCC1=NN(C(=O)c2cccc([N+](=O)[O-])c2)C(O)(c2ccc(C)cc2)C1 (centres undefined)	5.01µM	5.62µM	/	/	/
Cc1c(CC(=O)N[C@H](C(=O)O)C(C)C)c(=O)oc2cc3c(cc12)CCC(C)(C)O3	.	.	/	/	/
CCOc1ccccc1NC(=O)c1c(NC(=O)CNCc2ccco2)sc2c1CCC2	?	5.62µM	.	.	.
Cc1cc(/C=C2\SC(=S)N(C)C2=O)c(C)n1-c1ccc(O)cc1	?	0.63µM	8.9µM[quencher]	?	6.3µM
SMILES	RORgamma inh	Gal4-VP16 FLuc	Tau fluor cs	Tau fibril FP	Tau ThT inhib
CCOC(=O)C(CC(=O)O)=C(c1ccccc1)c1ccccc1	.	.	/	/	/
Cn1cc(-c2nc3cncnc3n(C3CC3)c2=O)c2ccccc21	.	.	/	/	/
Cc1ccc(Nc2nc(-c3sc(NC(=O)c4ccco4)nc3C)cs2)cc1	?	.	?	.	4µM
CC(C)N(CCCNC(=O)Cn1c(=O)c2cccn2c2ccccc21)Cc1ccccc1	.	.	/	/	/
C/C(=N\NC(=O)C1CC1)c1ccccc1O	1µM	6.3µM	.	.	.
COC(=O)c1cnn(-c2ccc(C(=O)Nc3cccc(C(C)=O)c3)cc2)c1N	/	/	.	.	.
CCc1nnc(NC(=O)CSc2nccn2-c2cccc(C)c2C)s1	2.82µM	17.8µM	.	?	.
Cc1cc(/C=c2\sc3nc4ccccc4n3c2=O)c(C)n1-c1ccc(C(=O)O)cc1	.	.	.	.	?
CCN(CC)C(=O)c1[nH]cnc1C(=O)Nc1ccc(OC)cc1	?	.	.	.	.
Cn1c(-c2ccccc2)cc2c3no[n+]([O-])c3ccc21	6.3µM	?	.	.	?
C=CCNC(=S)/N=c1/ccccn1CC	10µM	.	.	.	.
Fc1ccc2nc(Nc3nc4cc5c(cc4s3)OCO5)sc2c1	8.91µM	?	3.55µM[quencher]	?	?
Cc1cc(C)c(Nc2nn3c(=O)c4cc5c(cc4nc3s2)OCO5)c(C)c1	/	/	.	?	28µM
CC(C)C(=O)Nc1cccc(-c2nc3ccccc3c(=O)o2)c1	?	.	.	.	.
Cc1cccc(CC2S/C(=N/c3ccccn3)NC2=O)c1 (centres undefined)	1.3µM	?	.	.	.
CC(=O)c1ccc(NC(=S)NC(=O)/C=C/c2ccccc2)cc1	.	.	/	/	/
CCCOc1cccc(C(=O)NCCNC(=O)c2ccc(C)nc2)c1	.	.	/	/	/
COc1cccc(CNC(=O)CCn2nc(C)c3c(C)n(-c4ccccc4)nc3c2=O)c1	/	/	.	.	.
CC1=C(/C=C/C(C)=C/C=C/C(C)=C\C(=O)O)C(C)(C)CCC1	.	.	.	.	.
Cc1ccc(/C=N/NC(=O)NC2CCCCC2)o1	.	.	.	.	.
Cc1nc2cc(N=NC3=C(O)CCCC3=O)ccc2s1	.	?	.	.	16µM
O=C(/C=C/Sc1ccccc1)c1ccc(Cl)cc1	?	14µM	.	.	?
CCOC(=O)c1ccc(NC(=O)C2CCCN(c3ncnc4onc(C)c34)C2)cc1 (centres undefined)	/	/	.	.	.
COc1cc(OC)c(NC(=O)CSc2nc3ccncc3[nH]2)cc1Cl	/	/	.	.	.
NC(=O)c1ccc(Oc2cccc3cccnc23)c([N+](=O)[O-])c1	.	.[10 µM]	.	.	?
SMILES	RORgamma inh	Gal4-VP16 FLuc	Tau fluor cs	Tau fibril FP	Tau ThT inhib
Cn1cnc2c(=O)oc3ccc(S(=O)(=O)Nc4ccc(F)cc4)cc3c21	/	/	.	.	?
Cc1ccc(/C=N/NC(=O)c2ccc(-n3cccc3)cc2)o1	17.8µM	?	/	/	/
C=CC1=C(C(=O)O)N2C(=O)[C@@H](NC(=O)C(N=O)c3csc(N)n3)[C@H]2SC1 (some centres undefined)	?	?	.	.	.
CCOc1cc(C2C(C(=O)OC)=C(C)NC3=C2C(=O)c2ccccc23)c(Br)cc1OC (centres undefined)	/	/	15.8µM[quencher]	.	?
S=C(NCc1ccco1)Nc1ccccn1	1.8µM	13µM	.	.	.
CCOc1cc(/C=N/Nc2nc(Nc3ccccc3)nc(N3CCCCC3)n2)ccc1OCC(=O)O	4.5µM	?	.	.	?
CCOC(=O)C1(CC2CCCCO2)CCN(Cc2nccn2-c2ccc(OC)cc2)CC1 (centres undefined)	7.1µM	?	.	.	.
